# Inconclusive results are not listed. Unmarked numbers belong to inactive results. The source made the active and inactive calls. Calls follow the shape of the dose curve; as a rule, active = well fitted cell-killing curve with a large enough effect; inconclusive = small, poorly fitted or top-dose-only effect, or effect the other way; inactive = no such curve, though single readings can be large or run the other way.
# Test: Quantitative highthroughput screen to assess conditional lethalithy of SEM cells grown in RPMI1640 with unreated serum (RPMI+s) (AID 1963883); also: nearly all actives have a fitted effect of over 35% in size
# Details: SEM B-ALL cells, CellTiter-Glo viability, 48 h; series mostly up to 45.8 µM; viability: at the top concentration
# Excerpt: Assay Provider: Jason Cantor Ph.D.
# Department of Biochemistry
# University of Wisconsin-Madison, Madison, WI, USA
# Chemical screening studies have identified drug sensitivities across hundreds of cancer cell lines but most putative therapeutics fail to translate. Discovery and development of drug candidates in models that more accurately reflect nutrient levels in human blood is a major challenge. Here we performed high-throughput screens in conventional versus Human Plasma-Like Medium (HPLM) to identify compounds that were "missed" when screening using the artificial culture condition. Sets of conditional anticancer compounds spanned phases of clinical development and included non-oncology drugs were assessed. […] We also traced conditional phenotypes for several chemotherapeutics to availability of HPLM-specific metabolites and confirmed others for compounds whose reported targets are encoded by nonessential genes. Our findings establish generalizable strategies for exploiting conditional lethality in HPLM to reveal therapeutic candidates and mechanisms of action in cancer cells.
# Described herein are the results of each viability screens against three cell lines: NOMO1 (an acute myeloid leukemia cell line); P12-Ichikawa (a T-cell acute lymphoblastic leukemia); and SEM (a B-cell ALL). Each assay was screened using 3 different cell culture media: homemade human plasma-Like medium with 10% dialyzed fetal bovine serum (HPLM+ds); RPMI1640 with 10% untreated FBS and 5mM glucose (RPMI+s); and RPMI1640 with 10% dialyzed fetal bovine serum and 5 mM glucose (RPMI+ds).
# PROTOCOL TABLE (as described by Inglese J, Shamu CE and Guy RK. 2007)
# SEQUENCE No. (e.g., 1, 2, 3, etc.); […] (e.g., Cells, Incubation, Reagent, etc.); VALUE and DESCRIPTION.
# 1; Cells; 5 uL; white, solid bottom 1536-well Greiner assay plate.
# 2; Compounds; 23 nL; Kalypsis pin tool (Wako USA) equipped with a 1536-well pin head to transfer to the assay plates.
# 3; Incubation; 48 hours; 37C incubation.
# 4; Reagent; 3 uL; CellTiter Glo (Promega).
# 5; Incubation; 5 min, room temperature
# 6; Detection; Luminescence, Viewlux PerkinElmer.
# NOTES (numbers refer to Sequence numbers above)
# 1. Briefly, 5 ul of cell reagent was dispensed using a Multidrop Combi Dispenser. The NOMO1 and SEM cells were plated at 500 cells/well and the P12-Ichikawa line at 1000 cells/well.
# 2. After seeding the cells, 23 nL of MIPE 4.1 library compounds (in DMSO) were added to each plate using a Kalypsys 1536 Pintool dispenser. Bortezomib at final concentration of […] and DMSO were added to each plate as positive and negative controls respectively. For each screen, MIPE 4.1 compounds were added over an eleven-point concentration range […] in 3-fold dilutions.
# 3. Each plate was covered with a stainless steel gasketed lid to prevent evaporation and incubated for 48 hour at 37C, 95% relative humidity, and 5% CO2.
# 4-5. Three microliter CellTilter-GloTM luminescent substrate mix (Promega) reagent was added to the assay plate and incubated at room temperature for 5 min.
# 6. The luminescence signal was measured using a ViewLux (PerkinElmer) multiplate reader with a 2 second exposure time per plate. Data for each compound were normalized as percent viability such that measurements for DMSO and the empty well controls in each plate were defined as 100% and 0%, respectively.
# Potency is read from the fitted curve at half-maximal effect.
SMILES,viability [%],Potency
Cc1ccccc1-n1c(Cn2ncc3c(N)ncnc32)nc2cccc(C)c2c1=O,102,
O=C(Oc1ccc([N+](=O)[O-])cc1)N1CCC(C(O)(c2ccc3c(c2)OCO3)c2ccc3c(c2)OCO3)CC1,99.3,
CN1C(=O)COc2c(C(=O)NC3CN4CCC3CC4)cc(Cl)cc21 (stereo not given),101,
O=S(=O)(F)Cc1ccccc1,80.5,
CN1C(=O)CCS(=O)(=O)C1c1ccc(Cl)cc1 (stereo not given),97.5,
C[C@@H]1O[C@@H](O[C@@H]2C=C3CC[C@@H]4[C@@H](CC[C@]5(C)[C@H](c6ccc(=O)oc6)CC[C@@]45O)[C@@]3(C)CC2)[C@H](O)[C@H](O)[C@H]1O,,46.9 nM (active)
O=c1[nH]c2ccc(Cl)cc2c(N[C@@H]2CN3CCC2CC3)c1-c1nc2ccccc2[nH]1,,83.3 nM (active)
CCOP(=O)(OCC)C(C)NC(=O)N(CCCl)N=O (stereo not given),72.4,
CCN1C[C@]2(OC(=O)c3ccccc3NC(C)=O)CC[C@H](OC)[C@@]34[C@H]5CC6[C@@H](OC)C[C@](O)(C(C[C@@H]23)[C@@H]14)[C@@]5(O)[C@@H]6OC,,6620 nM (active)
CNCC(O)c1ccc(O)cc1 (stereo not given),96.8,
CC(=O)N(C)c1cccc(-c2ccnc3c(C(=O)c4cccs4)cnn23)c1,97.7,
COc1ccc2c(c1OC)CN1CCc3cc4c(cc3C1C2)OCO4 (stereo not given),,372 nM (active)
C[C@]12CC[C@H]3[C@@H](CCC4=CC(=O)CC[C@@]43C)[C@H]1CC[C@H]2O,85.2,
O=C(NCC1CCOCC1)c1cnc(Nc2ccc(Cl)cc2Cl)nc1C(F)(F)F,88,
C1=C2CCCN[C@H]2[C@@H]2C[C@H]1[C@@H]1CCCCN1C2,103,
CC1=C(O)C(=O)C=C2C1=CC=C1[C@@]2(C)CC[C@@]2(C)[C@@H]3C[C@](C)(C(=O)O)CC[C@]3(C)CC[C@]12C,,2640 nM (active)
COc1cccc2c1[C@]13CCN(CC4CC4)[C@H](C2)[C@]1(OC)CCC(=O)C3,93.4,
O=C(O)c1nn(Cc2ccc(Cl)cc2Cl)c2ccccc12,89.3,
c1cc2c(cc1[C@H]1OC[C@H]3[C@H]1CO[C@H]3c1ccc3c(c1)OCO3)OCO2,70,
NCC1(CC(=O)O)CCCCC1,97.8,

SMILES,viability [%],Potency
C[C@]12CC[C@@H]3[C@@H](CCC4=CC(=O)CC[C@@H]43)[C@@H]1CC[C@@H]2OC(=O)CCc1ccccc1,98.4,
CC(C)(C)[C@]1(O)C[C@@H]2OC(=O)C[C@@]23C(=O)O[C@@H]2OC(=O)[C@H](O)C213 (stereo not given in full),103,
C[C@]12CC[C@@H]3c4ccc(OC(=O)N(CCCl)CCCl)cc4CC[C@H]3[C@@H]1CC[C@@H]2OP(=O)(O)O,,14800 nM (active)
CC(C)(O)C(=O)Nc1ccc([N+](=O)[O-])c(C(F)(F)F)c1,81.6,
O=c1[nH]c2ccccc2n1CCCN1CCC(n2c(=O)[nH]c3cc(Cl)ccc32)CC1,81.4,
Cc1cccc(C)c1NC(=O)CN1CCCC1=O,85.2,
C[C@@H]1[C@H](O)[C@@H](C)C=CC=CCCC=CC=CC=CC=C[C@H](O[C@H]2O[C@@H](C)[C@H](O)[C@@H](N)[C@@H]2O)CC2O[C@](O)(C[C@@H](O)[C@H](O)CC[C@@H](O)C[C@@H](O)C[C@@H](O)CC(=O)O[C@H]1C)C[C@H](O)[C@H]2C(=O)O,103,
CCCC[N+]1(C)[C@H]2CC(OC(=O)[C@H](CO)c3ccccc3)C[C@H]1[C@H]1O[C@H]12 (stereo not given in full),90.1,
CN(C)CCN(C)CCc1ccc(Cl)c(Cl)c1,102,
CC(C)N[C@@H]1CCn2c(=O)[nH]c3cccc(c32)[C@@H]1O,92.9,
O=C1CCC[C@@H]2[C@H]3CCCN4CCC[C@@H](CN12)[C@@H]34,84,
CC[C@@H]1[C@@H](C)O[C@@](O)([C@@H](C)[C@H](O)[C@H](C)[C@H]2OC(=O)C=CC=C[C@@H](C)[C@@H]([C@@H](C)[C@@H](O)[C@H](C)[C@@]3(O)C[C@H](O[C@H]4C[C@H](O)[C@H](O)[C@H](C)O4)[C@H](CC)[C@@H](C)O3)OC(=O)C=CC=C[C@@H]2C)C[C@H]1O[C@H]1C[C@H](O)[C@H](O)[C@H](C)O1,,2640 nM (active)
Clc1ccccc1C(c1ccccc1)(c1ccccc1)n1cccn1,85.9,
CC(=Cc1csc(C)n1)[C@@H]1C[C@H]2O[C@]2(C)CCC[C@H](C)[C@@H](O)[C@@H](C)C(=O)C(C)(C)[C@@H](O)CC(=O)O1,14.1,
CCC1(c2ccc(N)cc2)CCC(=O)NC1=O (stereo not given),105,
COc1cc(OC)c(OC)cc1C=O,90.9,
CN(C)CCc1ccc(O)cc1,92.5,
C[C@@H]1[C@@H](CC(C[C@H]2O[C@@H]3O[C@]4(C)CC[C@@H]5[C@H](C)CC[C@@H]([C@H]2C)[C@@]35OO4)C[S+](=O)([O-])c2ccc(COC(=O)N(C)C)cc2)O[C@@H]2O[C@]3(C)CC[C@H]4[C@H](C)CC[C@@H]1[C@@]24OO3 (stereo not given in full),,418 nM (active)
CN(C)[C@@H]1C(=O)C(C(N)=O)=C(O)[C@@]2(O)C(=O)C3=C(O)c4c(O)cccc4[C@@](C)(O)[C@H]3C[C@@H]12,98.2,
O=[N+]([O-])c1ncc[nH]1,82.7,

# From PubChem BioAssay (NCATS)
